Bioassay records deposited in PubChem BioAssay by The Scripps Research Institute Molecular Screening Center.
TTR transcr act = TTR transcription activators in neuroblastoma reporter cells, primary screen, cell-based, luminescence, SH-SY5Y, TTR promoter Gaussia luciferase | 100% = recombinant luciferase protein wells | activation, % at 16.7 µM | 92,000 compounds, 1.3% hits | AID 1117267, 2014;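 active = activation above the mean of all tested compounds plus 3 SD, cut at about 9.5% in these data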;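 note: cells exposed to compounds for one day before reading; 0% = median of all test compound wells on the plate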
TTR inh HuH7 = TTR promoter reporter inhibitors in hepatoma cells, counter-screen for TTR transcription activator project, cell-based, luminescence, HuH7 hepatoma. shares compounds with TTR transcr act. HuH7 TTR promoter-Gaussia luciferase reporter. inhibition, % at 16.7 µM. 1,100 compounds, 4% hits;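 active = average inhibition above the solvent-only control wells' mean plus 3 SD, cut at about 15% in these data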;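 note: 0% = cells with DMSO only and 100% = cells with inhibitor control FD; inhibitors lower well luminescence so higher value means more inhibition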
TTR act confirm = TTR transcription activators, retest, confirmation, cell-based, luminescence, SH-SY5Y, triplicate | 1,100 tested, under 10 active | AID 1117280, 2014 | activation, % at 16.7 µM | SHSY5Y TTR promoter Gaussia luciferase; 100% = purified Lucia enzyme wells, no cells | shares compounds with TTR transcr act;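 active = mean activation above a set limit taken from the earlier primary screen, cut at about 11% in these data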;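 note: 0% = DMSO-treated cells and 100% = recombinant Lucia luciferase without cells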
Numbers without * were called inactive. The sample as a whole holds a higher share of hits than the screen did.

SMILES	TTR transcr act	others
O=C(Nc1ccccc1Cl)O[C@@H]1CC[C@@]23CCCN2C(=O)CCC[C@H]3C1	-2
O=C(Cc1ccccc1)NN1C(=O)C2C3C=CC(C3)C2C1=O (stereo not given)	2
C[C@H]1COC(=O)[C@H](Cc2ccc(F)cc2)C/C=C\C[C@H](CC(=O)NCCO)C(=O)N1	3
CS(=O)(=O)c1ccc(C(=O)OCC#CCSc2nnc(-c3cccc4ccccc34)o2)cc1	-1
O=C(NCCCN1CCOCC1)c1ccc(NS(=O)(=O)c2cccc([N+](=O)[O-])c2)cc1	0
COc1ccc(CCNC(=O)c2ccccc2Cl)cc1OC	0
CCCCc1ccc2nc(NC(=O)c3cccs3)sc2c1	1
COc1ccc(NC(=O)c2cc(-c3ccc(OC)c(OC)c3)on2)cc1OC	0
O=[N+]([O-])c1ccc(N/N=C2/CCCCC2c2ccccn2)cc1 (stereo not given)	-1
Cc1cc(C)c(NC(=O)COC(=O)C23CC4CC(CC(O)(C4)C2)C3)c(Cl)c1	2
CCOC(=O)[C@]12CCCC=C1N(Cc1ccc(OC)cc1)C(=O)[C@@H]2CC(=O)NCCCN1CCCC1=O	1
Nc1[nH]c2cc(C(F)(F)F)ccc2c1C(=O)N1CCN(CCc2ccccc2)CC1	-1
CCN=C1SC(C(=O)Nc2ccc(Cl)c(Cl)c2)CC(=O)N1CC (stereo not given)	20*	TTR inh HuH7=-9;TTR act confirm=1
CC(=O)OC(Cn1nc(C)cc1C)c1ccccc1 (stereo not given)	10*	TTR inh HuH7=-9;TTR act confirm=0
O=C(CN1C(=O)CSc2ccc(S(=O)(=O)N3CCOCC3)cc21)NCc1c(F)cccc1Cl	0
C[C@H]1[C@@H](OC(=O)NCCc2c[nH]c3ccccc23)CC[C@@]23CCCN2C(=O)CCC[C@@H]13	-2
CC(=O)NCC(=O)N(Cc1ccco1)C1(C(=O)NC2CCCCC2)CCCCC1	4
CC1(C)COC(c2ccccc2Cl)OC1	0
O=C(NCCc1c[nH]c2ccccc12)OCc1cn(-c2ccccc2Cl)nn1	1
Brc1cccc(-c2nc3ccc(Br)cn3c2Cc2ccccc2)c1	22*	TTR inh HuH7=-2;TTR act confirm=-1
C=CCNC(=O)N1CCC(CO)(Cc2ccc(Cl)cc2)CC1	-1
N#Cc1ccccc1S(=O)(=O)N1CCN(Cc2cc3c(cc2Br)OCCO3)CC1	1
O=C(NCC1CCCO1)c1ccc2c(=O)n(-c3ccc(F)cc3)c(=S)[nH]c2c1 (stereo not given)	12*	TTR inh HuH7=-11;TTR act confirm=-1
CNc1nc(N)c([N+](=O)[O-])c(Nc2cccc(OC)c2)n1	0
Cc1cc(C)nc(NS(=O)(=O)c2ccc(NC(=O)C3CC(=O)N(c4ccccc4)C3)cc2)n1 (stereo not given)	-1
SMILES	TTR transcr act	others
COC(=O)[C@]12C[C@H](CC(=O)NCc3cccc4ccccc34)C(=O)N(Cc3ccc(Cl)cc3Cl)C1=C[C@H](C(C)C)O[C@@H]2C1CC1	1
COc1ccc(-c2cn(CC[C@@H]3CC[C@H](NC(=O)Cc4ccccn4)[C@@H](CO)O3)nn2)cc1	-1
CC(C)(C)c1ccc(S(=O)(=O)N2CCN(Cc3cc4c(cc3O)OCO4)CC2)cc1	15*	TTR inh HuH7=-7;TTR act confirm=1
COc1cc(OC)cc(-c2csc(N3CCC(C(N)=O)CC3)n2)c1	1
CN1CCN(C(=S)Nc2ccc(S(N)(=O)=O)cc2)CC1	11*	TTR inh HuH7=-9;TTR act confirm=0
OC1c2cc(Cl)ccc2-c2c(Cl)cc(Cl)cc21 (stereo not given)	0
CC(C)(O)[C@H](O)COc1c2ccoc2cc2oc(=O)ccc12	6
Cc1c(C(=O)O)cccc1-n1c(C)cc(C=O)c1C	0
CCN(CC)S(=O)(=O)c1ccc2c(c1)nc(SC(C)C(N)=O)n2-c1ccc(OC)cc1 (stereo not given)	26*	TTR inh HuH7=6;TTR act confirm=-2
CCCCCCCCN1C(=O)[C@@H](CC(=O)NCc2ccc(C)o2)C[C@@]2(C(=O)OC)C1=C[C@H](C(C)C)O[C@@H]2C1CC1	-1
CN1CCC(N[C@@H](Cc2ccccc2)C(=O)NCC(c2ccccc2)c2ccccc2)(C(=O)NC2CCCCC2)CC1	-4
COc1ccc(N2CCN(C(=O)c3ccc4c(c3)OCO4)CC2)cc1	21*	TTR inh HuH7=-13;TTR act confirm=1
CCOC(=O)[C@@]12CCCC=C1N(CCc1ccc(Cl)cc1)C(=O)[C@H]2CC(=O)NCc1ccccc1	0
CCOC(=O)C1(C(=O)OCC)CC1c1ccccc1 (stereo not given)	0
CCOC(=O)CSCC(=O)Nc1ccc(S(=O)(=O)N2CCCCC2)cc1	-2
CCCCn1c(SCC(=O)Nc2cc(C)on2)nc2cc(S(N)(=O)=O)ccc21	1
COc1cccc2c(NCc3ccccc3)nc(-n3c(N)nc4ccccc43)nc12	4
COC(CNC(=O)[C@H](Cc1c[nH]c2ccccc12)NC1(C(=O)NC2CCCCC2)CCCCC1)OC	0
CCCCn1nc2cc(C(=O)NCc3cc(C(F)(F)F)cc(C(F)(F)F)c3)ccc2c1OCC	1
C=CCNCCCCOc1ccc(OCc2ccccc2)cc1	1
CCN(CC)S(=O)(=O)c1cc(NS(=O)(=O)c2cccc(Cl)c2Cl)ccc1C	-2
CCCNC(=O)N(C)C[C@@H]1Oc2cc(Br)ccc2S(=O)(=O)N([C@@H](C)CO)C[C@H]1C	3
CC[C@H]1/C(=C/c2ccccc2)N2C(=O)C[C@H](c3ccccc3)N=C2N1C	3
CC(NC(=O)CSc1cccc(C(F)(F)F)c1)c1ccccc1 (stereo not given)	-1
COc1ccc(Cn2ccc3ccc(-c4ccc5ccn(C(=O)c6ccc(C)cc6)c5c4)cc32)cc1	-1
SMILES	TTR transcr act	others
C[C@H]1[C@@H](OC(=O)N2CCOCC2)CC[C@@]23CCCN2C(=O)CCC[C@@H]13	1
Cc1ccccc1CCN(CC(=O)NCc1ccc(F)cc1)C(=O)c1csnn1	0
Cc1nc(SCC(N)=O)[nH]c(=O)c1C	4
CCOc1ccc(NC(=O)C(NC(=O)C2CCC(C)CC2)C(C)C)cc1 (stereo not given)	1
CCN(CCO)Cc1csc2ccc(C(C)(C)C)cc12	4
Nc1nnc(CCS(=O)(=O)c2cc(Cl)ccc2Cl)s1	23*	TTR inh HuH7=-8;TTR act confirm=-1
C[C@H]1C(c2ccccc2F)O[C@]2(C[C@H](O)c3c(ccc4ccccc34)O2)C[C@@H]1O (stereo not given in full)	0
Cc1cccc(NC(=O)CCCSc2nc3ccccc3[nH]2)c1	1
COc1ccc(C2CC(=O)C3=C(C2)Nc2ccccc2N(C(=O)CCC(=O)O)C3c2ccc(F)cc2)cc1 (stereo not given)	102*	TTR inh HuH7=-8;TTR act confirm=1
Cc1ccccc1NCC(=O)N/N=C/c1ccc[nH]1	16*	TTR inh HuH7=-6;TTR act confirm=0
CCCC(=O)Nc1ccc(C(=O)n2ccc(C)n2)cc1	3
COC(=O)CSc1ccc(C#N)c(SCC(=O)OC)c1	1
Cn1cnnc1SCC(=O)Nc1ccc(Oc2ccccc2)cc1	0
COC(=O)NCc1ccc2c(c1)OCO2	-1
COC(=O)[C@]12C[C@H](CC(=O)NCCc3ccccc3OC)C(=O)N(Cc3ccco3)C1=C[C@H](C1CCCC1)O[C@@H]2C	3
